# Many of the other results were omitted from the sample, so hits are more common in it than they were.
# CBX7 inh: CBX7 inhibition, primary AlphaScreen | O95931 | AlphaScreen His6-CBX7 / biotin-H3K27me3 peptide binding; active compounds read low | normalised signal (fraction of DMSO) (no concentration beside the values) | 1.1% of 66,000 active; in the data active means normalised signal below about 0.5
# Target sequence (O95931 whole entry, looked up): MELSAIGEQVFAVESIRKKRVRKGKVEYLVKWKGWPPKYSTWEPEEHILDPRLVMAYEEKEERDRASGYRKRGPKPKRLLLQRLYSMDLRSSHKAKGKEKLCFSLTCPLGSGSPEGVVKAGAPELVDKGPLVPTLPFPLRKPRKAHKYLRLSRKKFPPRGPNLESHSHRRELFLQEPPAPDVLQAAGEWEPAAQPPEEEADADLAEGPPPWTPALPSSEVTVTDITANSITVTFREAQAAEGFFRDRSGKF
# An asterisk follows results filed as active; ! = not active in a repeat.
SMILES,CBX7 inh
COC(=O)c1c(NC(=O)c2cc(Cl)ccc2OC)sc2c1CCCC2,1.1
CCOc1ccc2nc(N3CCC(C(=O)N4CCN(C)CC4)CC3)sc2c1,1
Cc1cccc2nc(-c3ccccn3)c(Nc3ccc4c(c3)OCCO4)n12,0*
Cc1cc2ncn(CC(O)COc3ccc(C(C)C)cc3)c2cc1C (centres undefined),0.71
Cc1cccc(NC(=O)CSc2nnc(CNC(=O)COc3ccc(Cl)cc3)o2)c1,1
COc1ccc(-c2csc(Nc3ccc(N)cc3)n2)cc1,0.41*
CC(=O)Nc1nc(C)c(-c2csc(Nc3ccc(N)cc3)n2)s1,0.47*
Cc1ccc(Nc2c(-c3c[nH]c4ccccc34)nc3cccc(C)n23)cc1,0.87
CN(c1ccccc1)S(=O)(=O)c1ccc(C(=O)Nc2nc(-c3ccccn3)cs2)cc1,0.17*
COc1ccc(OC)c(N(CC(=O)Nc2ccc(C)cc2)S(=O)(=O)c2ccccc2)c1,1.1
c1ccc2c(-c3nc(-c4ccncc4)no3)cc(-c3ccncc3)nc2c1,1.1
COc1ccccc1CNC(=O)c1cc(=O)[nH]c2ccc(S(=O)(=O)N3CCCC3)cc12,0.96
COc1ccc(Nc2c(-c3ccccn3)nc3ccc(Cl)cn23)cc1,0.72
COCCNC(=O)c1nn2c(c1Cl)NC(c1ccccc1)CC2C(F)(F)F (centres undefined),1
N#Cc1nc(COc2ccc(Cl)cc2)oc1N1CCCCC1,0.76
O=C(c1ccccc1F)N1CCNc2ccccc2C1,1
Cc1cccc(OCC(O)Cn2cnc3cc(C)c(C)cc32)c1 (centres undefined),0.045*
Cc1cccc(-c2nc(NCCO)c3ccccc3n2)c1,1
COc1cc(C(=O)Nc2ccccn2)cc(OC)c1OC,1.1
Cc1ccc([N+](=O)[O-])cc1-c1[nH]c(-c2ccccc2F)nc1-c1ccccc1,0.47*
CCOc1ccc2nc(N3CCCC(C(=O)N4CCN(c5ccccc5)CC4)C3)sc2c1 (centres undefined),0.76
Cc1ccccc1Nc1nc(-c2c(C)nc3ccccn23)cs1,0.88
CC1CCCN(S(=O)(=O)c2ccc3[nH]c(=O)cc(C(=O)NC(C)c4ccccc4)c3c2)C1 (centres undefined),1.1
COCCNc1nc(-c2ccccc2F)nc2ccccc12,1.1
CC(C)Cc1ccc(-c2csc(Nc3ccc4c(c3)OCO4)n2)cc1,0.19*!
SMILES,CBX7 inh
COc1ccc(N(C)C(=O)Cc2c(C(=O)O)[nH]c3ccc(Cl)cc23)cc1,1.1
Cc1ccc(-c2csc(Nc3ccccc3Cl)n2)cc1,1
CCOC(=O)c1cnc2c(C)cc(C)cc2c1Nc1ccc(Cl)cc1,1.2
Cc1ccc2c(c1)c(=O)c(C(=O)c1ccccc1)cn2Cc1ccc(F)cc1,0.71
O=C(Cn1ccc2ccccc2c1=O)NCC(=O)N1CCC(Cc2ccccc2)CC1,0.84
c1ccn2c(Nc3ccc4c(c3)OCCO4)c(-c3ccc(N4CCOCC4)cc3)nc2c1,1
CC(=O)NCCc1nc2ccccc2n1Cc1ccccc1C,0.84
CCOC(=O)c1cnc2ccc(Cl)cc2c1Nc1ccc(N2CCOCC2)cc1,0.58
Cc1nc(N2CCCCC2C)c2c3c(sc2n1)CCC3 (centres undefined),1.1
CCCc1cc(-c2[nH]ncc2-c2ccc3c(c2)OCCCO3)c(O)cc1OC,0.47*
COc1ccc(CNc2ccc(-c3nc4cc(C)ccc4s3)cc2)cc1OC,1.1
Cc1ccc2nc(-c3ccccn3)c(Nc3ccc4c(c3)OCCO4)n2c1,0.001*
CCC(CO)NCC(O)Cn1c(C)c(C)c2ccccc21 (centres undefined),0.73
COc1ccc(-n2ccnc2SCC(=O)Nc2ccccc2OC)cc1,0.66
CN(C)c1ccc(C2NC(C(=O)O)Cc3c2[nH]c2ccccc32)cc1 (centres undefined),0.25*
O=C(NCC1CCCO1)C1CCC(CNS(=O)(=O)c2cccc3cccnc23)CC1 (centres undefined),0.98
COc1ccc(CNC(=O)CSCc2nc(-c3cccc(Cl)c3)oc2C)cc1,0.99
O=S(=O)(Nc1nc2ccccc2nc1N1CCc2ccccc2C1)c1ccc(Br)cc1,0.4*
CN(C1CCCCC1)S(=O)(=O)c1ccc(C(=O)Nc2nc(-c3ccccn3)cs2)cc1,0.89
COC(=O)CNc1c(-c2ccccn2)nc2ccccn12,0.28*
COc1ccc(CN(C)CCc2ccccn2)cc1,0.69
COC(=O)c1c[nH]n2c(NC3CCC(C)CC3)c(-c3ccc(OC)c(OC)c3)nc12 (centres undefined),0.27*
Cc1cccc(-n2nc3c(c2NC(=O)COc2ccccc2)CSC3)c1C,0.94
Cc1ccn2c(Nc3ccccc3C)c(-c3ccc(Cl)cc3)nc2c1,0.85
Cc1cccc(-c2noc(C(C)Oc3ccc(Cl)cc3Cl)n2)c1 (centres undefined),2
SMILES,CBX7 inh
Cc1ccc(S(=O)(=O)N(CC(=O)N2CCN(Cc3ccccc3)CC2)c2ccccc2F)cc1,0.67
O=C1C2=C(Nc3ccccc3SC2c2ccco2)c2ccccc21 (centres undefined),0.39*
CN(C(=O)c1cc(-c2ccc(F)cc2)on1)c1ccccc1,0.84
CCOC(=O)N1CCc2c(sc(NCc3ccc(N(C)C)cc3)c2C(=O)Nc2ccc(OCC)cc2)C1,0.58
Cc1cc2ncn(CC(O)COc3ccc(C(=O)O)cc3)c2cc1C (centres undefined),1
Cc1ccc(-c2cc(C(=O)NCCCN(C)C)c3ccccc3n2)cc1C,1
O=C1c2ccc([N+](=O)[O-])cc2C(=O)N1c1ccc2nc(-c3ccccc3)[nH]c2c1,1.1
CC(C)c1ccc(Nc2cc(C(=O)NCc3ccc(F)cc3)c3ccccc3n2)cc1,1.1
CC1CC(C)CN(C(=O)Cn2nc(Cc3ccncc3)c3ccccc3c2=O)C1 (centres undefined),0.98
c1ccc(-c2nnc3sc(-c4cnccn4)nn23)cc1,1
CCOc1ccc(OCC)c(NC(=O)c2nc(-c3ccc(C)cc3)oc2C)c1,0.68
CCc1ccc(-c2nc(CN3CCC(C(=O)NCc4ccc5c(c4)OCO5)CC3)c(C)o2)cc1,1.1
COc1ccc(-c2nc3cnccn3c2Nc2ccc3c(c2)OCCO3)cc1,0.93
O=C(c1ccc(CNc2c(NC3CCCC3)c(=O)c2=O)cc1)N1CCc2ccccc21,0.91
Cc1cc(Nc2ccccc2F)nc2cccc(O)c12,0.69
COc1ccccc1CNS(=O)(=O)c1ccc2[nH]cc(C(=O)O)c(=O)c2c1,0.71
CCCCOc1ccc(-c2nc3ncccn3c2NC2CCCCC2)cc1,0.94
Cc1cccc2nc(-c3ccsc3)c(Nc3ccc(C(C)C)cc3)n12,0.81
CCN(CC)c1cc(C)c2cc(NC(=O)COc3ccc(Cl)cc3Cl)ccc2n1,1.2
Cc1sc2nc(-c3ccccc3Cl)n(Cc3ccccc3Cl)c(=O)c2c1C,1.2
Cc1ccc(N2C(=O)CC(N3CCC(C(N)=O)(N4CCCCC4)CC3)C2=O)cc1Cl (centres undefined),0.99
O=C(O)c1ccc2c(c1)NC(=O)C(CS(=O)(=O)Cc1ccc(F)cc1)N2 (centres undefined),0.95
Cc1cccc2nc(-c3cccnc3)c(Nc3ccc(C(C)C)cc3)n12,0.87
CC(C)NC(=O)CCCn1nc(-c2ccccc2)c2ccccc21,1.1
Cc1cc2nc(Cc3ccc(OC(F)F)cc3)c(=O)n(C)c2cc1C,1.1
COc1ccc(NC(=O)CC2Sc3ccccc3NC2=O)cc1OC (centres undefined),0.98
O=C(CC1Sc2ccccc2NC1=O)Nc1ccc2c(c1)OCCO2 (centres undefined),1.2
COc1ccc(NC(=O)[C@H](CSCc2ccccc2)N2Cc3ccccc3C2=O)cc1Cl,0.87
Cc1nc(Nc2ccc(C(F)(F)F)cc2)c2c(C)c(C)sc2n1,0.86
O=c1c2nnn(Cc3ccc(F)cc3)c2ncn1Cc1cccc(Cl)c1,1.1

# High-throughput results deposited in PubChem BioAssay by Bradner/Qi Labs at DFCI.
